This passage reports binding signal results from article PMC7862700, “An all-to-all approach to the identification of sequence-specific readers for epigenetic DNA modifications on cytosine”.

Common to all, as to test: DAPPL (digital affinity profiling via proximity ligation, sequencing); 10 mM Tris-HCl pH 7.5, 50 mM NaCl, 1 mM DTT, 4% glycerol, room temperature, 30 min; GST-TFs on glutathione beads, 16-mer random dsDNA library, 0.1% formaldehyde crosslink after washing; high values mean tight binding
One assay addresses T1, FLI1 (Homo sapiens, UniProt Q01543 1-452).
T1 sequence: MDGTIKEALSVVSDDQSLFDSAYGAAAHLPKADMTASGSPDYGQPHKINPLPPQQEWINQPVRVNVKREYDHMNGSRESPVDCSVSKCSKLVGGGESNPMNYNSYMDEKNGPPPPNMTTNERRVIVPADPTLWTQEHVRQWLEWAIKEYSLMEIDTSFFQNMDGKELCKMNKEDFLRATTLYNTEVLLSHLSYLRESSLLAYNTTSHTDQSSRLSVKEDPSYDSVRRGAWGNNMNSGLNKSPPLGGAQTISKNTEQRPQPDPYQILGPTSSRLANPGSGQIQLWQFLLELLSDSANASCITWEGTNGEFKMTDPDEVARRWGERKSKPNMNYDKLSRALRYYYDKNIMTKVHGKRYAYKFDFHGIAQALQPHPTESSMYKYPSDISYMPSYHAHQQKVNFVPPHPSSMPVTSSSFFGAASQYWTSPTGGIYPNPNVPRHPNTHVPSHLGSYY
Particulars: protein: recombinant; tags: N-terminal GST; dsDNA, one strand shown. An outline of the steps: (§1)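 Human transcription factors fused to GST were expressed in yeast, captured on glutathione beads, given DNA barcodes and pooled with a GST-only negative control. Pools were incubated with 200 nmole of a 16-mer random double-stranded DNA library in Tris/NaCl/DTT/glycerol buffer at room temperature for 30 min. They were then washed, crosslinked with 0.1% formaldehyde, proximity-ligated (BsaI/T4 ligase, 1 h, 37 °C), PCR-amplified and sequenced on an Illumina NextSeq500. Binding signal is each 6-mer's read frequency for a factor divided by its frequency for the GST control.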

The next assay addresses T2, ELK1 (Homo sapiens, UniProt P19419 1-428).
T2 sequence: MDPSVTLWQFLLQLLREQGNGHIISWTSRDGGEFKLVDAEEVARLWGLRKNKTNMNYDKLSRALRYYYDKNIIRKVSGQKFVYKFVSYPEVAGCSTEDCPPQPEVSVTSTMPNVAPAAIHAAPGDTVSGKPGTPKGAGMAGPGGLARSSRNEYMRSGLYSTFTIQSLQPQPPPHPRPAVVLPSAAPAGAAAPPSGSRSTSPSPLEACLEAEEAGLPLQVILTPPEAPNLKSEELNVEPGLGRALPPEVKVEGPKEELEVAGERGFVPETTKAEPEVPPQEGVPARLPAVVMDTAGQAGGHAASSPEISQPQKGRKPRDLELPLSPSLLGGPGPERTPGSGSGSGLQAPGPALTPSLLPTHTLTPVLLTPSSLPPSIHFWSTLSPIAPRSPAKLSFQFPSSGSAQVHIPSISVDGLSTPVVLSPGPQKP
To be noted: protein: recombinant; tags: N-terminal GST; dsDNA, one strand shown. An outline of the steps:
as §1

In a further assay the target is T3, GABPA (Homo sapiens, UniProt Q06546 1-454).
T3 sequence: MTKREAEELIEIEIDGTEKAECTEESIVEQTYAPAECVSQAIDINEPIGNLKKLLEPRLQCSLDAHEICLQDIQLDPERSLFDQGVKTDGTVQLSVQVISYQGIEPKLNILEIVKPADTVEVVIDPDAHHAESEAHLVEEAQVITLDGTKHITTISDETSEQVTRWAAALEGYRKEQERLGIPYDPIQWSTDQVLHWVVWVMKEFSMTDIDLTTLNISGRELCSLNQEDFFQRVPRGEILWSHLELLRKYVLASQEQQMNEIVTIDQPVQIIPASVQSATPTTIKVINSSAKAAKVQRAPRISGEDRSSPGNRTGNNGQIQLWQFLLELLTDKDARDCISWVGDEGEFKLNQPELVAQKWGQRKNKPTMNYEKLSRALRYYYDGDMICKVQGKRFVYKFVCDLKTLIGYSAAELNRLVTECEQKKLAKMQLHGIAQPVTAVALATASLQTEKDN
Particulars: protein: recombinant; tags: N-terminal GST; dsDNA, one strand shown. An outline of the steps: as §1

The target in a further assay is ELF1 (Homo sapiens, UniProt P32519 1-619). Particulars: protein: recombinant; tags: N-terminal GST; dsDNA, one strand shown. An outline of the steps: as §1
Sequence of ELF1 (P32519 whole entry): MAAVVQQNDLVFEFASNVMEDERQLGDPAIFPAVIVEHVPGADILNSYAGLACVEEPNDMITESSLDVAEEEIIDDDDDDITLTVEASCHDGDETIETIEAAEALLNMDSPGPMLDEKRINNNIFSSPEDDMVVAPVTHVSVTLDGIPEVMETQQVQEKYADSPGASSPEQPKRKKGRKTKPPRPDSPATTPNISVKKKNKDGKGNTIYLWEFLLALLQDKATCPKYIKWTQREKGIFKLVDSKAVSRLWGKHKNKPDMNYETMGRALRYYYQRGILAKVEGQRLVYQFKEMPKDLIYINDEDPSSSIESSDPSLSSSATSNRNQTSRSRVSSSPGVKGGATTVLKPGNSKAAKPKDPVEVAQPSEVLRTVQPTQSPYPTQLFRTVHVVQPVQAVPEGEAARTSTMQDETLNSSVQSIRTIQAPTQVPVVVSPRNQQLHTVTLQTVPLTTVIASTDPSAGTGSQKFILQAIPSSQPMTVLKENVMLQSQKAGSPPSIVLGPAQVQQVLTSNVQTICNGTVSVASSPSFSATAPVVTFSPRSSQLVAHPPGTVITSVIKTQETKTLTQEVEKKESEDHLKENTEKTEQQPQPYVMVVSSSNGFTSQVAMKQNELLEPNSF
The next assay addresses SPIB (Homo sapiens, UniProt Q01892 1-262). Particulars: protein: recombinant; tags: N-terminal GST; dsDNA, one strand shown. The procedure, abridged: as §1
Another assay addresses T4, ELK3 (Homo sapiens, UniProt P41970 1-407).
T4 sequence: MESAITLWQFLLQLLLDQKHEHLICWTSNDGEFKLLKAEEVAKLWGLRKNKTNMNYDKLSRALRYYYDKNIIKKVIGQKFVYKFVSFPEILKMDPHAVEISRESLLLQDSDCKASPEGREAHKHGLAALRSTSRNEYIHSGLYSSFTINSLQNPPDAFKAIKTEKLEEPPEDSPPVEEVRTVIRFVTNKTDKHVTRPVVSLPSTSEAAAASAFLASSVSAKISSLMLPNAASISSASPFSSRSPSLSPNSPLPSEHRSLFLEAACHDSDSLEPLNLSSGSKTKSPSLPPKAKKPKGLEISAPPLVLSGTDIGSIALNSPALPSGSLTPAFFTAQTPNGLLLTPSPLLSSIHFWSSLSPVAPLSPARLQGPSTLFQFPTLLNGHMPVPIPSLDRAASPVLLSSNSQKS
To be noted: protein: recombinant; tags: N-terminal GST; dsDNA, one strand shown. The procedure, abridged: as §1

For another assay, the target named is HSF1 (Homo sapiens, UniProt Q00613 1-529). Particulars: protein: recombinant; tags: N-terminal GST; chain copies: 3; dsDNA, one strand shown. The procedure, abridged: as §1
Sequence of HSF1 (Q00613 whole entry): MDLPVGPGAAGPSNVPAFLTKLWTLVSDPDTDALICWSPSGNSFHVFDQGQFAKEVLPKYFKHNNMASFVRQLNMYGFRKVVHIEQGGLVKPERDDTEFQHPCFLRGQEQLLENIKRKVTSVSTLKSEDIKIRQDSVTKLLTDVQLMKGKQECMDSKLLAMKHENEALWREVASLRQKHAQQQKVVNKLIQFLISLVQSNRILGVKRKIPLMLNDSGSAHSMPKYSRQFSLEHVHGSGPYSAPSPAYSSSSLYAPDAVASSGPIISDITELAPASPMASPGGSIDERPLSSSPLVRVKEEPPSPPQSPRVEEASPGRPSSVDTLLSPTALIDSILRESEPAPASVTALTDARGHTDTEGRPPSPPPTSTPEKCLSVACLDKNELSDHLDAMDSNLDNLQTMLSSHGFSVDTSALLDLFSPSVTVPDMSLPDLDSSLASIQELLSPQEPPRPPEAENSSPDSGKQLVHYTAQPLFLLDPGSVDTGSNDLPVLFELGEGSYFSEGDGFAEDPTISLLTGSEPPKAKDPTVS
A further assay has as its target T5, ELK4 (Homo sapiens, UniProt P28324-2 1-405).
T5 sequence: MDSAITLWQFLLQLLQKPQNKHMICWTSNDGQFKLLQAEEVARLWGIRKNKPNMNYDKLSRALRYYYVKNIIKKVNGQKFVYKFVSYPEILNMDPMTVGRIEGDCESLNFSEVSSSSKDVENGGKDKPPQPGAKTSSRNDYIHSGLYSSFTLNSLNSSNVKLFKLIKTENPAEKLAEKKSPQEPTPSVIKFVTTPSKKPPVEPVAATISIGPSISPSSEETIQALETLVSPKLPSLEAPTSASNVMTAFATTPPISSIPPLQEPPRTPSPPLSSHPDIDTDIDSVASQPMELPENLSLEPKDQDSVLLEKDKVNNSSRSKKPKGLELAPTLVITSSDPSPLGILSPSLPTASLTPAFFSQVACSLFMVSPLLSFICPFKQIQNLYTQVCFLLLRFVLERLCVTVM
Particulars: protein: recombinant; tags: N-terminal GST; dsDNA, one strand shown. The procedure, abridged:
as §1

The next assay deals with T6, ETV2 (Homo sapiens, UniProt O00321 1-342).
T6 sequence: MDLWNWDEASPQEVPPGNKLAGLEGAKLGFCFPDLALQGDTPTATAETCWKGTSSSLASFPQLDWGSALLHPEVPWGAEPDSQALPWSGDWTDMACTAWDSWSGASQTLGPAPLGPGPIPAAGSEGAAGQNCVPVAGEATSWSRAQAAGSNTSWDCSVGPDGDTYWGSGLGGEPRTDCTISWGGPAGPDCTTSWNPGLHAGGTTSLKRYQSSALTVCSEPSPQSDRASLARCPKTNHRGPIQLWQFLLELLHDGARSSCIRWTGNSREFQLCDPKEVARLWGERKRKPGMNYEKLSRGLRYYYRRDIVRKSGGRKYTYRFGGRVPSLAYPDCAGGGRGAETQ
To be noted: protein: recombinant; tags: N-terminal GST; dsDNA, one strand shown. An outline of the steps:
as §1

For a further assay, the target named is T7, ELF3 (Homo sapiens, UniProt P78545 1-371).
T7 sequence: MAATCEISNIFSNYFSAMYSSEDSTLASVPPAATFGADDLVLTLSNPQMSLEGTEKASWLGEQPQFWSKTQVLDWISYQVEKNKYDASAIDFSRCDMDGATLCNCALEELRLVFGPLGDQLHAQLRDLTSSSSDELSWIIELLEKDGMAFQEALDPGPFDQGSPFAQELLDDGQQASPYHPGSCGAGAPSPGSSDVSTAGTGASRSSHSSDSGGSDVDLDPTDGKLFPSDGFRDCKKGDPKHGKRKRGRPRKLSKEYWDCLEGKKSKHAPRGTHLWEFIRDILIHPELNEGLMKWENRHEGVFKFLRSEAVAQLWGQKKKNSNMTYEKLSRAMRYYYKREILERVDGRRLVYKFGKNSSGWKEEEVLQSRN
To be noted: protein: recombinant; tags: N-terminal GST; dsDNA, one strand shown. The procedure, abridged: as §1

The target in a further assay is ETV1 (Homo sapiens, UniProt P50549 1-477). To be noted: protein: recombinant; tags: N-terminal GST; dsDNA, one strand shown. An outline of the steps:
as §1

Another assay addresses T8, ETV3L (Homo sapiens, UniProt Q6ZN32 1-361).
T8 sequence: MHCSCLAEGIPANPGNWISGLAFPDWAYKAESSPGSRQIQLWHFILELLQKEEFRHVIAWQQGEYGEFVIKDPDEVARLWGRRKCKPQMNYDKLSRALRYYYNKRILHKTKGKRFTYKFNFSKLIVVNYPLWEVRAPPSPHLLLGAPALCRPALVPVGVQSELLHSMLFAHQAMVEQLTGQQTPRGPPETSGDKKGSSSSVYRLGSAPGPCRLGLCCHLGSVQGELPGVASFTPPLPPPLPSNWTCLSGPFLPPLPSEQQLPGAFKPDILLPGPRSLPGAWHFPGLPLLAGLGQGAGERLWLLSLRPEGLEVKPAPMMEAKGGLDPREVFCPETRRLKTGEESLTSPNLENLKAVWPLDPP
Particulars: protein: recombinant; tags: N-terminal GST; dsDNA, one strand shown. An outline of the steps:
as §1

In the next assay the target is T9, ETV7 (Homo sapiens, UniProt Q9Y603 1-341).
T9 sequence: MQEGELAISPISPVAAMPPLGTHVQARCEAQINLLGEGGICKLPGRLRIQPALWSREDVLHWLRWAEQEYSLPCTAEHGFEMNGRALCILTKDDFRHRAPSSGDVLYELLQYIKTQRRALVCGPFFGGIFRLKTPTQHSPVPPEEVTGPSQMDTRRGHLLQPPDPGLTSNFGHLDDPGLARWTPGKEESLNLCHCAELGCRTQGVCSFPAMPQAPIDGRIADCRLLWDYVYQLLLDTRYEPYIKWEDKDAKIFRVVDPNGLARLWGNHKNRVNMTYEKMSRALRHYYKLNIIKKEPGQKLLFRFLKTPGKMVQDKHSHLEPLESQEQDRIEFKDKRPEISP
Particulars: protein: recombinant; tags: N-terminal GST; dsDNA, one strand shown. An outline of the steps:
as §1

The target of a further assay is T10, ETV3 (Homo sapiens, UniProt P41162-2 1-143).
T10 sequence: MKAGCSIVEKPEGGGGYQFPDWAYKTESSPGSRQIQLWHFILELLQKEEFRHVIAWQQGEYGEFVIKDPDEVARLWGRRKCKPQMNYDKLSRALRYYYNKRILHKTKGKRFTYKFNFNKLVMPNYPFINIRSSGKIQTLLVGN
Particulars: protein: recombinant; tags: N-terminal GST; dsDNA, one strand shown. An outline of the steps: as §1

Sequence of SPIB (Q01892 whole entry): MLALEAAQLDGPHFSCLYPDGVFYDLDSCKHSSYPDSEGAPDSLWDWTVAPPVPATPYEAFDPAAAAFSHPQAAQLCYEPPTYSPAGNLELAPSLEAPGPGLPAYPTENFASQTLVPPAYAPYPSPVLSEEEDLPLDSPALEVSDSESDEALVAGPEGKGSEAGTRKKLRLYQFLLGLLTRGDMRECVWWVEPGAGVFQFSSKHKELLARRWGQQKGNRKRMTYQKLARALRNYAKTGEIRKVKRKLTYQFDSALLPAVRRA
Sequence of ETV1 (P50549 whole entry): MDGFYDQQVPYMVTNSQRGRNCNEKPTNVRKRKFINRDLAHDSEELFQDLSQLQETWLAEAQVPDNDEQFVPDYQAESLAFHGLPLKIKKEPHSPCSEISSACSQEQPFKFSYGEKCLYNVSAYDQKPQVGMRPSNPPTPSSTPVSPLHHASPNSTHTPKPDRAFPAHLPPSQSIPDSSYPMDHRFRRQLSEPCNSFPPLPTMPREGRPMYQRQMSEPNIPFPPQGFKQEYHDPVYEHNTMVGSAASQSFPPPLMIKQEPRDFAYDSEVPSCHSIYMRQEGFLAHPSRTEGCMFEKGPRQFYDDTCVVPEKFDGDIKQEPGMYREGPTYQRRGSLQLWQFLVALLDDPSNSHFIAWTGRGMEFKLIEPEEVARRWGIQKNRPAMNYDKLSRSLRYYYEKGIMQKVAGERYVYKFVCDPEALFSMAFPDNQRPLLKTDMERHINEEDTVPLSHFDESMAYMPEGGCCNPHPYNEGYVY

GGTTCT: the binding signal is 1.07 fold enrichment (6-mer frequency, TF over GST control) with FLI1; 1.02 fold enrichment (6-mer frequency, TF over GST control) in the assay with ELK1; 1.02 fold enrichment (6-mer frequency, TF over GST control) with GABPA; 1.03 fold enrichment (6-mer frequency, TF over GST control) with ELF1; 1.05 fold enrichment (6-mer frequency, TF over GST control) with SPIB; 1.11 fold enrichment (6-mer frequency, TF over GST control) with ELK3. For the same sequence, the binding signal is 1.54 fold enrichment (6-mer frequency, TF over GST control) with HSF1; 1.03 fold enrichment (6-mer frequency, TF over GST control) in the assay with ELK4; 1.19 fold enrichment (6-mer frequency, TF over GST control) in the assay with ETV2; 1.08 fold enrichment (6-mer frequency, TF over GST control) with ELF3; 1.01 fold enrichment (6-mer frequency, TF over GST control) with ETV1; 1.01 fold enrichment (6-mer frequency, TF over GST control) in the assay with ETV3L. For the same sequence, the binding signal with ETV7 is 1.01 fold enrichment (6-mer frequency, TF over GST control); in the assay with ETV3, 1 fold enrichment (6-mer frequency, TF over GST control).
